From PubChem BioAssay (NCI)
The panel holds about 83,000 compounds, 20% with a hit somewhere; the sample as a whole holds those more often.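 Step 1: grow cells in 96-well plates. Step 2: add test compound at a single concentration. Step 3: incubate 48 h. Step 4: record percent growth.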 Unmarked numbers belong to inactive results. Calls of active or inactive are those of the source. How the source made its calls: active means growth percent below 10; inactive means the rest.

How the values were obtained:
Assay in all cases: NCI-60 one-dose screen, 48 h (100 = growth as untreated, 0 = no growth, -100 = all killed)
Settings in all cases: 10 µM unless noted
[1] = test system: HCT-15 colon
[2] = test system: HT29 colon
[3] = test system: SNB-75 CNS
[4] = test system: SNB-19 CNS
[5] = test system: U251 CNS
[6] = test system: PC-3 prostate
[7] = test system: SK-MEL-5 melanoma
[8] = test system: UACC-62 melanoma
[9] = test system: LOX IMVI melanoma
[10] = test system: SK-MEL-28 melanoma
[11] = test system: SK-MEL-2 melanoma
[12] = test system: EKVX NSCLC
[13] = test system: SN12C renal
[14] = test system: UO-31 renal
[15] = test system: TK-10 renal
[16] = test system: ACHN renal
[17] = test system: A498 renal
[18] = test system: CCRF-CEM leukemia
[19] = test system: MOLT-4 leukemia
[20] = test system: CAKI-1 renal

SMILES	growth [1]	growth [2]	growth [3]	growth [4]	growth [5]	growth [6]	growth [7]	growth [8]	growth [9]	growth [10]	growth [11]	growth [12]	growth [13]	growth [14]	growth [15]	growth [16]	growth [17]	growth [18]	growth [19]	growth [20]
O=c1c2c(c(=O)n1O)c1c3ccc[nH]c3nc1c1nc3[nH]cccc3c12	97%	89.7%	87%	70.8%	64.6%	67.7%	85.8%	63%	72.6%	96.2%	99.4%	93.4%	80.5%	91%	117%	88.3%	94.5%	28.5%	43.7%	–
N#Cc1c(-c2ccccc2)nc2c(c(-c3ccccc3)nn2-c2ccccc2)c1-c1ccc(O)cc1	34.8%	84.7%	33.2%	39.3%	24.3%	4.85% (active)	59%	61.5%	-48.3% (active)	49.1%	72.7%	45.2%	61.9%	27.9%	21.7%	42.3%	-1.01% (active)	22.1%	–	–
COc1cc(/C=N/O)nc(-c2ccccn2)c1	26.7%	32.6%	43%	23.1%	21.3%	49.5%	-22.1% (active)	4.54% (active)	3.54% (active)	18.2%	25.6%	23.4%	15.5%	3.15% (active)	35.3%	9.42% (active)	–	9.2% (active)	12%	18.4%
Cc1ccc(CNc2c3ccccc3nc3cc(NC(=O)CCN4CCCC4)ccc23)cc1	7.15% (active)	0.938% (active)	4.1% (active)	17.8%	-55.3% (active)	-0.231% (active)	42.3%	36.1%	-86.4% (active)	53.6%	40.2%	39.3%	2.87% (active)	3.83% (active)	-20% (active)	12.3%	–	-31.5% (active)	-33.5% (active)	7.04% (active)
COc1cc(-c2n/c(=C\c3c(O)[nH]c4ccc(Cl)cc34)cc3c2=Nc2ccccc2-3)ccc1F	46.4%	-10.3% (active)	-39.5% (active)	2.79% (active)	-88.3% (active)	-8.04% (active)	27.6%	46.5%	0.0846% (active)	1.48% (active)	67.8%	51.6%	3.41% (active)	-61.4% (active)	1.18% (active)	-41.8% (active)	96.2%	–	–	–
COc1c(Cl)c2c(c(OC)c1OC)-c1ccc(SC)c(=O)cc1[C@@H](NC(=O)OCC(F)(F)F)CC2	9.54% (active)	13.5%	37.4%	29.4%	20.6%	24.7%	-7.65% (active)	34.4%	15.1%	63%	46.3%	40%	24.2%	28.6%	44.5%	25.8%	–	4.8% (active)	3.85% (active)	15.6%
COc1ccc(/C=C(\C#N)n2nc3cccc(F)c3n2)cc1	96.9%	112%	81.5%	94.6%	102%	111%	95.8%	91%	101%	103%	100%	104%	104%	89.6%	100%	99.7%	–	98%	100%	81.2%
O=S(=O)(NCCNc1nccc(-c2c(-c3cccc(F)c3)nc3sccn23)n1)c1ccc(Br)cc1	29.2%	28.2%	75.3%	59.3%	53.4%	51%	31.5%	35.8%	38.5%	69.1%	71.7%	59.5%	42.9%	21.2%	68.8%	30.2%	–	51%	35.7%	–
NC(=NCCCOc1ccc(F)cc1)Nc1ccc(I)cc1	75.3%	38.2%	63.6%	78.1%	78.6%	59.1%	38.2%	82.8%	84.4%	88.3%	84.1%	76%	81%	59.2%	73%	73.5%	–	79.3%	40.9%	74.5%
COc1ccc(CNCCN2C(=O)c3ccc4c5c(ccc(c35)C2=O)C(=O)N(CCNCc2ccc(OC)c(OC)c2OC)C4=O)c(OC)c1OC	-51.2% (active)	-45.7% (active)	-12.6% (active)	-13.6% (active)	-46.1% (active)	0.0353% (active)	-93.9% (active)	-72.2% (active)	-27.9% (active)	-7.81% (active)	-62.9% (active)	-28.3% (active)	-77.3% (active)	-19.6% (active)	30.3%	-51.1% (active)	–	-14.8% (active)	-35.2% (active)	-12.3% (active)
